Records with an inconclusive call do not appear. A call without a number means that no potency is given here. Calls of active or inactive are those of the source. The call rests on the fitted dose curve; in most records, active means well fitted curve in the direction sought with a large enough effect; inconclusive means small, poorly fitted or top-dose-only effect, or another doubt; inactive means no such curve, though single readings can be large; an effect the other way counts as inactive or inconclusive.
What was measured:
[1] = biological target: Metallo-beta-lactamase type 2 (Klebsiella pneumoniae) (UniProt C7C422); test: qHTS to identify inhibitors of the New Delhi Metallo-beta-lactamase (NDM): assay validation screen against the NCATS LOPAC Collection (AID 1794843);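 further: nitrocefin turnover by NDM-1 measured as 485 nm absorbance at plateau; series mostly up to about 38 µM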
Chain of Metallo-beta-lactamase type 2 (Klebsiella pneumoniae) (C7C422 whole entry, looked up): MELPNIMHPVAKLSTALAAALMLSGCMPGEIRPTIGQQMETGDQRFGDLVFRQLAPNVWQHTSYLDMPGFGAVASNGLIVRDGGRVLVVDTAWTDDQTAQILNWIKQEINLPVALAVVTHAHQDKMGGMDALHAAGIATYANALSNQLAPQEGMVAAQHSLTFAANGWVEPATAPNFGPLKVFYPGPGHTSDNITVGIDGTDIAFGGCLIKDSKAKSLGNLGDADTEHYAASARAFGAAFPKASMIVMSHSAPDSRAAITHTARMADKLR
Summary of the method: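 NDM-1 at 2 nM final in 50 mM HEPES pH 7.0 with 1 uM ZnSO4 and 0.01% Tween20 was preincubated with library compounds in DMSO. Nitrocefin (50 uM stock) was then added, and absorbance at 485 nm was read at the kinetic plateau.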

[2] = biological target: Glutathione peroxidase 1 (Homo sapiens) (UniProt P07203); test: Primary qHTS Assay for Inhibitors of Recombinant Selenoprotein Glutathione Peroxidase 1 (GPX1) (AID 1845191); further: nearly all actives have a fitted effect of over 65% in size
Chain of Glutathione peroxidase 1 (Homo sapiens) (P07203 whole entry, looked up): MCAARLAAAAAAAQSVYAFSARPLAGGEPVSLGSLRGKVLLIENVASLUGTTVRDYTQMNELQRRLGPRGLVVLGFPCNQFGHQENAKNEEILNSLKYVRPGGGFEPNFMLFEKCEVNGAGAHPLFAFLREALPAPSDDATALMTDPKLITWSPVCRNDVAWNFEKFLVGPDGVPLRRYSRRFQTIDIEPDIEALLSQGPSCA
Summary of the method: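 GPX1 10 nM, GR 100 nM, GSH 1 mM, NADPH 0.5 mM, CHP 0.5 mM (final). 30-min cpd preincubation, RT. Ex340/Em450 read t=0, t=15 min.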

[3] = biological target: Phospholipid hydroperoxide glutathione peroxidase GPX4 (Homo sapiens) (UniProt P36969); test: Primary qHTS Assay for Inhibitors of Recombinant Selenoprotein Glutathione Peroxidase 4 (GPX4) (AID 1845192); further: nearly all actives have a fitted effect of over 65% in size
Chain of Phospholipid hydroperoxide glutathione peroxidase GPX4 (Homo sapiens) (P36969 whole entry, looked up): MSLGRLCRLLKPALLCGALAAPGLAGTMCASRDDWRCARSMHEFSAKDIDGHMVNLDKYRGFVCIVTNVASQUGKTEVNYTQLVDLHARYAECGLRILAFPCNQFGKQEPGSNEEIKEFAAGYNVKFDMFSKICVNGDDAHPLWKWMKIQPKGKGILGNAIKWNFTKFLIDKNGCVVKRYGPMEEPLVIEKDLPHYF
Summary of the method: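 qHTS, GR-coupled: GPX4 200 nM + cpd 30 min RT → GSH 1 mM, NADPH 0.5 mM, GR 100 nM → CHP 0.5 mM start; fluor 340/450 at t0 and t15 min; no-enzyme wells as control.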

SMILES | Potency [1] | Potency [2] | Potency [3]
CC(C)C[C@H](NC(=O)C1OC1C(=O)O)C(=O)NCCCCN=C(N)N (some centres undefined) | inactive | inactive | inactive
C[C@H]1CC2C3CCC4=CC(=O)C=C[C@]4(C)[C@@]3(Cl)[C@@H](O)C[C@]2(C)[C@@]1(O)C(=O)CO (some centres undefined) | inactive | inactive | inactive
CC1CCN=C(N)S1 (centres undefined) | inactive | inactive | inactive
COc1ccccc1N1CCN(CCCCNC(=O)c2ccc3ccccc3c2)CC1 | inactive | inactive | inactive
Nc1ccc(-c2nc3ccc(-c4nc5ccc(N)cc5[nH]4)cc3[nH]2)cc1 | inactive | inactive | inactive
CCn1c(=O)[nH]c2cc(Cl)c(Cl)cc21 | inactive | inactive | inactive
CCC1(O)CC2CN(CCc3c([nH]c4ccccc34)[C@@](C(=O)OC)(c3cc4c(cc3OC)N(C=O)C3[C@]45CCN4CC=C[C@@](CC)([C@@H](OC(C)=O)[C@]3(O)C(=O)OC)[C@H]45)C2)C1 (some centres undefined) | inactive | inactive | inactive
N=C(N)SCCN | inactive | inactive | –
COC(=O)[C@H](NC(=O)c1cc(-c2ccccc2)nc2ccccc12)c1ccccc1 | inactive | inactive | inactive
Nc1ncnc2c1ncn2C1CCCO1 (centres undefined) | inactive | inactive | inactive
O=C(O)c1ccccc1Nc1ccccc1 | inactive | inactive | inactive
O=c1onc2n1-c1cc(Br)ccc1OC2 | inactive | inactive | inactive
O=C(O)C1=CCCNC1 | inactive | inactive | inactive
COc1ccc(CCN(C)CCc2ccc(OC)c(OC)c2)cc1OC | inactive | inactive | inactive
O=C(O)/C(=C/c1c(C(=O)O)[nH]c2cc(Cl)cc(Cl)c12)c1ccccc1 | inactive | inactive | inactive
Cn1cc(C(=O)OCC2CCN(CCNS(C)(=O)=O)CC2)c2ccccc21 | inactive | inactive | inactive
C=C(C)C1CC=C(C(=O)O)CC1 (centres undefined) | inactive | inactive | inactive
Oc1cc2c(cc1O)C(c1ccccc1)CNCC2 (centres undefined) | inactive | inactive | inactive
Cc1cccc(C2CN(C)CCc3c2cc(O)c(O)c3Cl)c1 (centres undefined) | inactive | inactive | inactive
Cn1c(=O)c2[nH]c(C3CCCC3)nc2n(C)c1=O | inactive | inactive | –
CCCCCCCCCCCCCCSCC(=O)O | inactive | inactive | –

SMILES | Potency [1] | Potency [2] | Potency [3]
CN(C)CCC(c1ccc(Br)cc1)c1ccccn1 (centres undefined) | inactive | inactive | inactive
NCCS(=O)O | inactive | inactive | –
O=C1NC(=O)c2cc(Nc3ccccc3)c(Nc3ccccc3)cc21 | inactive | inactive | inactive
CC(C)Cn1c(=O)n(C)c(=O)c2[nH]cnc21 | inactive | inactive | inactive
Fc1ccc(CN(C2=NCCN2)c2c(Cl)cccc2Cl)cc1 | inactive | inactive | inactive
O=C(O)Cc1c[nH]c2ccc(O)cc12 | inactive | inactive | inactive
NC(=Nc1ccccc1)NC(=O)c1nc(Cl)c(N)nc1N | inactive | inactive | inactive
Nc1nc2c(cnn2CCc2ccccc2)c2nc(-c3ccco3)nn12 | inactive | inactive | inactive
COc1ccc(NC(=O)c2ccc(-c3ccc(-c4noc(C)n4)cc3C)cc2)cc1N1CCN(C)CC1 | inactive | inactive | inactive
NC1(C(=O)O)CCCCC1 | inactive | inactive | inactive
CN1C2CCC1CC(OC(c1ccccc1)c1ccccc1)C2 (centres undefined) | inactive | inactive | inactive
Cc1nc(N=Nc2ccc(S(=O)(=O)O)cc2S(=O)(=O)O)c(COP(=O)(O)O)c(C=O)c1O | inactive | inactive | inactive
CCCn1c(=O)c2c(ncn2C)n(CCC)c1=O | inactive | inactive | inactive
O=C(O)c1cc(=O)cc(C(=O)O)[nH]1 | inactive | inactive | inactive
O=C(O)C1CN(CCCP(=O)(O)O)CCN1 (centres undefined) | inactive | inactive | inactive
NC(=O)CNCCC(c1ccccc1)c1ccccc1 | inactive | inactive | inactive
Nc1ccc2c3c(cccc13)C(=O)NC2=O | inactive | inactive | inactive
C=CCN1CCc2c(cc(O)c(O)c2Cl)C(c2ccccc2)C1 (centres undefined) | inactive | inactive | inactive
CN1Cc2sccc2C(c2ccc(O)c(O)c2)C1 (centres undefined) | inactive | inactive | inactive
CCCN(CCc1ccccc1)C1CCc2c(O)cccc2C1 (centres undefined) | inactive | inactive | inactive
CCCCS(=N)(=O)CC[C@H](N)C(=O)O (some centres undefined) | inactive | inactive | inactive

SMILES | Potency [1] | Potency [2] | Potency [3]
CSC(=N)N | inactive | inactive | inactive
C[C@H](NC(=O)/C(C#N)=C/c1ccc(O)c(O)c1)c1ccccc1 | inactive | inactive | inactive
O=C(O)C1CCNCC1 | inactive | inactive | inactive
CC(=O)O[C@H]1CC2(C)[C@@H](C[C@@H](O)[C@H]3[C@@]4(C)CC[C@@H](O)[C@@H](C)[C@@H]4CC[C@@]32C)C1=C(CCC=C(C)C)C(=O)O (some centres undefined) | inactive | inactive | inactive
C#CCn1c(=O)c2c(ncn2C)n(C)c1=O | inactive | inactive | inactive
Nc1ccc(CCNc2ncnc3c2ncn3C2OC(CO)C(O)C2O)cc1 (centres undefined) | inactive | inactive | inactive
O=c1onc2cnc3ccccc3n12 | inactive | inactive | inactive
CCCOC(=O)c1c(-c2ccccc2)nc(CC)c(C(=O)SCC)c1CCC | inactive | inactive | inactive
N[C@@H](CS(=O)O)C(=O)O | inactive | inactive | inactive
O[Si](CCCN1CCCCC1)(c1ccc(F)cc1)C1CCCCC1 (centres undefined) | inactive | inactive | inactive
CN1CC(O)C(O)C(O)C1CO (centres undefined) | inactive | inactive | inactive
NC(N)=N[C@@H](CCC(=O)O)C(=O)O | inactive | inactive | inactive
O=c1oc(Cl)c(Cl)c2ccccc12 | inactive | inactive | inactive
O=C(O)c1cc2cc(F)ccc2[nH]1 | inactive | inactive | inactive
Nc1nc2c(nc(Br)n2C2OC3COP(=O)(O)O[C@@H]3C2O)c(=O)[nH]1 (some centres undefined) | inactive | inactive | inactive
CNC(=O)c1cc2c(cn1)[nH]c1ccccc12 | inactive | inactive | inactive
NC(N)=NC(N)=Nc1cccc(Cl)c1 | inactive | inactive | inactive
CCN(c1nc(N)c(C(=O)N=C(N)N)nc1Cl)C(C)C | inactive | inactive | inactive
CCCCCC(O)CCCC(=O)O (centres undefined) | inactive | inactive | inactive
CC1C(=O)N(C)C(=O)c2nc[nH]c21 (centres undefined) | inactive | inactive | inactive
NC1CCN(O)C1=O (centres undefined) | inactive | inactive | inactive

SMILES | Potency [1] | Potency [2] | Potency [3]
COc1ccccc1N1CCN(CCCCN2C(=O)c3ccccc3C2=O)CC1 | inactive | inactive | inactive
O=S(=O)(c1cccc2c(Cl)cccc12)N1CCCNCC1 | inactive | inactive | inactive
CCN(CC)CCCCCCCCOC(=O)c1cc(OC)c(OC)c(OC)c1 | inactive | inactive | inactive
N=S(=O)(O)Cc1noc2ccccc12 | inactive | inactive | inactive
CCCCCCCCCC(=O)NC(CN1CCOCC1)[C@H](O)c1ccccc1 (some centres undefined) | inactive | inactive | inactive
CC(=O)[C@H]1CCC2C3CC=C4C[C@@H](OS(=O)(=O)O)CC[C@]4(C)C3CC[C@@]21C (some centres undefined) | inactive | inactive | inactive
NOCC(=O)O | inactive | inactive | inactive
CCCCCCCCCCCCCCCCCCOC[C@H](COP(=O)([O-])OCC[N+](C)(C)C)OC | inactive | inactive | inactive
C=C1C(=O)O[C@@H]2[C@H]3O[C@]3(C)CCC=C(C)CC[C@@H]12 | inactive | inactive | inactive
CN1CCCC1CCOC(C)(c1ccccc1)c1ccc(Cl)cc1 (centres undefined) | inactive | inactive | inactive
CC(C)(C)NCC(O)COc1cccc2[nH]c(=O)[nH]c12 (centres undefined) | inactive | inactive | inactive
CCCCOc1cc(CC2CNC(=O)N2)ccc1OC (centres undefined) | inactive | inactive | inactive
NCCNS(=O)(=O)c1cccc2c(Cl)cccc12 | inactive | inactive | inactive
NS(=O)(=O)c1cccc2c1c([N+](=O)[O-])cc1nc(O)c(O)nc12 | inactive | inactive | inactive
N#CC(C#N)=C(N)/C(C#N)=C/c1ccc(O)cc1 | inactive | inactive | inactive
C=CCn1c(=O)c2c(nc(-c3ccc(S(=O)(=O)O)cc3)n2C)n(C)c1=O | inactive | inactive | inactive
COc1cc(/C=C(\C#N)C(=O)c2ccc(O)c(O)c2)cc(I)c1O | inactive | inactive | inactive
NC(N)=NC(N)=Nc1ccccc1 | inactive | inactive | inactive
